Measurements published in PubChem BioAssay (NCI).
Several values for one entry are separate records, joined by “and”; a condition that tells them apart may be missing. Equal entries are not always repeated. The panel holds about 79,000 compounds, 15% with a hit somewhere; the sample as a whole holds those more often. A structure can be active in one record and inactive in another. Activity calls are given as the source filed them. Cut-off read from the data, not from the text of the source: active = growth inhibition above about 70%; inactive = the rest.

Tests used:
[1] = NCI Yeast Anticancer Drug Screen. Data for the wt1 strain (AID 149);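 note: 0% = growth of vehicle-treated wt1 cultures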; details: S. cerevisiae wt1 strain (SPY 50644) growth inhibition, stronger effect = higher value
In short: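 wt1 yeast, compound-treated; % growth inhibition vs vehicle control.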

[2] = NCI Yeast Anticancer Drug Screen. Data for the rad50EPP+ strain (AID 151);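 note: 0% = growth of vehicle-treated control cultures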; details: S. cerevisiae rad50 mutant strain, stronger effect = higher value
In short: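 Read-out is yeast growth inhibition relative to vehicle; cells used were the rad50EPP+ strain.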

[3] = NCI Yeast Anticancer Drug Screen. Data for the mgt1 strain (AID 153); details: S. cerevisiae mgt1 mutant growth inhibition, stronger effect = higher value
In short: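 Measured: inhibition of mgt1 yeast growth by compound, normalized to vehicle-treated cultures.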

[4] = NCI Yeast Anticancer Drug Screen. Data for the rad50 strain (AID 155);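 note: 0% = growth of vehicle-only cultures of the same strain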; details: S. cerevisiae rad50 strain growth inhibition, stronger effect = higher value
In short: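 Genetically altered yeast (DNA repair pathway); compound treatment; growth inhibition vs vehicle ctrl.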

[5] = NCI Yeast Anticancer Drug Screen. Data for the mec2-1 strain (AID 157); details: S. cerevisiae mec2-1 strain, stronger effect = higher value
In short: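 Using mec2-1 yeast: add compound, measure growth, express inhibition versus vehicle-treated cultures.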

[6] = NCI Yeast Anticancer Drug Screen. Data for the rad14 strain (AID 159);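 note: 0% = growth of vehicle-treated control cultures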; details: S. cerevisiae rad14 strain growth inhibition, stronger effect = higher value
In short: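 Test compounds were applied to a repair-deficient yeast strain. Its growth was then compared with that of cultures given vehicle alone, and inhibition was expressed relative to those controls.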

[7] = NCI Yeast Anticancer Drug Screen. Data for the sgs1 mgt1 strain (AID 161);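 note: 0% = growth of cultures given vehicle only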; details: S. cerevisiae sgs1 mgt1 strain, stronger effect = higher value
In short: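 Percent growth inhibition was derived by comparing compound-exposed mutant yeast with vehicle-exposed cultures. The strain carries alterations in DNA damage repair.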

[8] = NCI Yeast Anticancer Drug Screen. Data for the CLN2oe strain (AID 163);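 note: 0% = growth of vehicle-only control cultures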; details: S. cerevisiae CLN2oe strain, stronger effect = higher value
In short: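 Whole-cell yeast growth assay. A strain engineered for altered cell-cycle control received compound, and inhibition relative to vehicle-treated cultures was recorded.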

[9] = NCI Yeast Anticancer Drug Screen. Data for the cln2 rad14 strain (AID 165);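 note: 0% = growth equal to vehicle treated cultures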; details: S. cerevisiae cln2 rad14 strain, stronger effect = higher value
In short: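 Yeast strain cln2 rad14, bearing defects in cell cycle control and DNA repair, serves as the test system; values reflect growth inhibition compared with vehicle.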

[10] = NCI Yeast Anticancer Drug Screen. Data for the bub3 strain (AID 167); details: S. cerevisiae bub3 mutant strain, stronger effect = higher value
In short: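 Yeast carrying a defined mutation is treated with each compound, and growth is compared with that of vehicle-exposed cells to give inhibition.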

[11] = NCI Yeast Anticancer Drug Screen. Data for the wt2 strain (AID 169);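 note: 0% = growth of vehicle-treated yeast cultures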; details: S. cerevisiae wt2 strain growth inhibition, stronger effect = higher value
In short: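 Treated yeast vs. vehicle-treated yeast: growth inhibition determined.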

[12] = NCI Yeast Anticancer Drug Screen. Data for the mlh1 strain (AID 171);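 note: 0% = growth of vehicle-treated control cultures of the same strain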; details: S. cerevisiae mlh1 strain growth inhibition, stronger effect = higher value
In short: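 A yeast strain with a defined genetic lesion serves as the test organism. Cultures receive compound or vehicle, and growth is measured.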

[13] = NCI Yeast Anticancer Drug Screen. Data for the sgs1 strain (AID 173);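 note: 0% = growth of vehicle-only control cultures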; details: S. cerevisiae sgs1 mutant, stronger effect = higher value
In short: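 A genetically defined yeast mutant is incubated with the test compound, and its growth is compared to that of the same strain given vehicle.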

[14] = NCI Yeast Anticancer Drug Screen. Data for the mlh1 rad18 strain (AID 175); details: S. cerevisiae mlh1 rad18 strain growth inhibition, stronger effect = higher value
In short: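 Steps: expose repair-defective yeast to compound; measure growth; express inhibition against vehicle-treated controls.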

[15] = NCI Yeast Anticancer Drug Screen. Data for the rad18 strain (AID 177); details: S. cerevisiae rad18 mutant growth inhibition, stronger effect = higher value
In short: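 Measured value is growth inhibition of a yeast strain bearing a DNA repair alteration, referenced to vehicle-treated cells.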

[16] = at 5.0 µM (retest, dose inferred, filed as 0.5)
[17] = at 50.0 µM (retest, dose inferred, filed as 5.0)

Measured: growth inhibition

Cc1cnc(/C=N\NC(N)=S)c2cccc(N)c12
inactive: [1]; at 1.2 µM -63% | [1]; at 3.7 µM -49% | [1]; at 11.0 µM -36% | [1]; at 33.0 µM 58% | [2]; at 1.2 µM -68% | [2]; at 3.7 µM -57% | [2]; at 11.0 µM -45% | [2]; at 33.0 µM -38% | [2]; at 100.0 µM -4% | [3]; at 1.2 µM -78% | [3]; at 3.7 µM -69% | [3]; at 11.0 µM -12% | [3]; at 33.0 µM 43% | [4]; at 1.2 µM -81% | [4]; at 3.7 µM -43% | [4]; [16] 13% and 15% | [4]; at 11.0 µM -69% | [4]; at 33.0 µM 28% | [4]; at 50.0 µM 62.3% and 60% | [5]; at 1.2 µM -19% | [5]; at 3.7 µM -48% | [5]; [16] 7% and 21% | [5]; at 11.0 µM 13% | [6]; at 1.2 µM -92% | [6]; at 3.7 µM -75% | [6]; at 11.0 µM -35% | [6]; at 33.0 µM 45% | [7]; [16] 16% and 8% | [7]; at 50.0 µM 61.1% and 63% | [8]; at 1.2 µM -16% | [8]; at 3.7 µM -39% | [8]; at 11.0 µM -29% | [8]; at 33.0 µM 30% | [8]; at 100.0 µM 63% | [9]; [16] -8% and 9% | [9]; [17] 66% and -55% | [10]; at 1.2 µM -69% | [10]; at 3.7 µM -60% | [10]; [16] 15% and 9% | [10]; at 11.0 µM -50% | [10]; at 33.0 µM 25% | [11]; at 1.2 µM -73% | [11]; at 3.7 µM -48% | [11]; at 11.0 µM 5% | [11]; at 33.0 µM 56% | [12]; at 1.2 µM -75% | [12]; at 3.7 µM -79% | [12]; at 11.0 µM -43% | [12]; at 33.0 µM 27% | [13]; at 1.2 µM -39% | [13]; at 3.7 µM -42% | [13]; at 11.0 µM -13% | [13]; at 33.0 µM 49% | [14]; [16] 17% and 23% | [15]; at 1.2 µM -144% | [15]; at 3.7 µM -115% | [15]; at 11.0 µM -88% | [15]; at 33.0 µM 25%
active: [1]; at 100.0 µM 90% | [3]; at 100.0 µM 84% | [4]; [17] 80% and 71% | [4]; at 100.0 µM 83% | [5]; at 33.0 µM 82% | [5]; [17] 87% and 86% | [5]; at 100.0 µM 94% | [6]; at 100.0 µM 91% | [10]; at 100.0 µM 80% | [11]; at 100.0 µM 91% | [12]; at 100.0 µM 87% | [13]; at 100.0 µM 94% | [14]; [17] 85% and 82% | [14]; at 50.0 µM 75.2% and 89% | [15]; at 100.0 µM 85%
83% (active) and 30% (inactive): [7]; [17]
42.1% (inactive) and 70% (active): [9]; at 50.0 µM
48.4% (inactive) and 75.1% (active): [10]; at 50.0 µM
74% (active) and 60% (inactive): [5]; at 50.0 µM
87% (active) and -11% (inactive): [10]; [17]

O=C1c2ccccc2-c2ccc(NC(=O)C3CCCCC3C(=O)O)cc21 (stereo not drawn)
inactive: [1]; at 1.2 µM 0% | [1]; at 3.7 µM -2% | [1]; at 11.0 µM -1% | [1]; at 33.0 µM 7% | [1]; at 100.0 µM 40% | [2]; at 1.2 µM 4% | [2]; at 3.7 µM 15% | [2]; at 11.0 µM 22% | [2]; at 33.0 µM 34% | [2]; at 100.0 µM 55% | [3]; at 1.2 µM -2% | [3]; at 3.7 µM -2% | [3]; at 11.0 µM -3% | [3]; at 33.0 µM 13% | [4]; at 1.2 µM 4% | [4]; at 3.7 µM 5% | [4]; [16] 3% | [4]; at 11.0 µM 10% | [4]; at 33.0 µM 24% | [4]; [17] 22% | [4]; at 50.0 µM 43.1% | [4]; at 100.0 µM 64% | [5]; at 1.2 µM 4% | [5]; at 3.7 µM 6% | [5]; [16] 18% | [5]; at 11.0 µM 5% | [5]; at 33.0 µM 18% | [5]; [17] 15% | [5]; at 50.0 µM 42.6% | [5]; at 100.0 µM 67% | [6]; at 1.2 µM -2% | [6]; at 3.7 µM -12% | [6]; at 11.0 µM -2% | [6]; at 33.0 µM 1% | [7]; [16] -2% | [7]; [17] 7% | [7]; at 50.0 µM 42.3% | [8]; at 1.2 µM -9% | [8]; at 3.7 µM -5% | [8]; at 11.0 µM -10% | [8]; at 33.0 µM -2% | [8]; at 100.0 µM 40% | [10]; at 1.2 µM 44% | [10]; at 3.7 µM 55% | [10]; [16] 6% | [11]; at 1.2 µM 0% | [11]; at 3.7 µM -1% | [11]; at 11.0 µM 1% | [11]; at 33.0 µM 24% | [12]; at 1.2 µM 7% | [12]; at 3.7 µM 3% | [12]; at 11.0 µM 4%
active: [3]; at 100.0 µM 72% | [6]; at 100.0 µM 86% | [10]; at 11.0 µM 72% | [10]; at 33.0 µM 80% | [10]; [17] 78% | [10]; at 50.0 µM 90.5% | [10]; at 100.0 µM 90% | [11]; at 100.0 µM 80%
